The results in this text go back to PubChem BioAssay (NCATS).

Structures are written as SMILES. Inconclusive results are not listed. Calls of active or inactive are those of the source. Calls follow the shape of the full dose curve.
% is scaled to controls: 0 for no effect and ±100 for the full control effect.

This assay is described as follows: qHTS Assay for Lipid Storage Modulators (AID 1519). To be noted: Drosophila S3 cells, BODIPY lipid droplet/cell ratio, laser cytometry; at 57.5 µM (top of the series); cells loaded with oleic acid. A digest of the protocol: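 Cells seeded at 5,000 per well were treated with compounds over a concentration series and loaded with oleic acid (400 uM, as added). Lipid droplet fluorescence (488 nm excitation, 500-530 nm channel) was read by laser-scanning cytometry and normalized to 20 uM Triacsin C.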
(In general: In qHTS, concentration-response curves come from the screen itself.)
Take `CCC(C)C(=O)OC1C(O)C2C(CN3CC(C)CCC3[C@]2(C)O)C2C[C@]34O[C@@]5(O)C(OC(=O)C(C)(O)C(C)O)CCC3(C)C5C(OC(C)=O)C(OC(C)=O)C4[C@@]21O` (stereo not given in full): the activity change, negative = inhibition is 4.38% (inactive).
As for `N#CC(O[C@@H]1OC(COC2OC(CO)C(O)C(O)[C@@H]2O)C(O)C(O)C1O)c1ccccc1` (stereo not given in full), the activity change, negative = inhibition is 2.68% (inactive).
Regarding `CCN1C[C@@]2(OC(=O)c3ccccc3NC(C)=O)CCC(OC)[C@@]34C5CC6C(OC)C[C@@](O)(C(CC23)[C@@H]14)C5(O)C6OC` (stereo not given in full), the activity change, negative = inhibition is 4.73% (inactive).
Regarding `CCOC(=O)C1C(C=C(C)C)C1(C)C` (stereo not given), the activity change, negative = inhibition is 2.84% (inactive).
With `FC(F)(F)c1cccc(N2CCNCC2)c1`, the activity change, negative = inhibition was 4.68% (inactive).
As to `CC(N)[C@@H](O)c1ccccc1` (stereo not given in full), the activity change, negative = inhibition is 6.04% (inactive).
With `CC1C(=O)OC2C(O)C34C5OC(=O)[C@@]3(OC3OC(=O)[C@H](O)[C@]34C(C(C)(C)C)C5O)[C@]12O` (stereo not given in full), the activity change, negative = inhibition is 0.291% (inactive).
For the molecule `CC(=O)OC1CC[C@]2(C)C(CCC3C2CC[C@]2(C)C(C4=CC(=O)OC4)C(OC(C)=O)CC32O)C1` (stereo not given in full), the activity change, negative = inhibition was 6.45% (inactive).
For `C[C@]12CCC3C(C=CC4=CC(=O)CC[C@]43C)C1CC[C@]2(O)CCC(=O)O` (stereo not given in full), the activity change, negative = inhibition is 1.44% (inactive).
`CC1C(=O)OC2CCN3CC=C(COC(=O)[C@](C)(O)[C@]1(C)O)C23` (stereo not given in full): the activity change, negative = inhibition was 5.81% (inactive).
Turning to `C/C=C(/C)C(=O)OC1CC[C@]2(C)C3CCC4[C@]5(O)CC(O)[C@]6(O)C(CN7CC(C)CCC7[C@]6(C)O)[C@]5(O)C[C@@]42O[C@]13O` (stereo not given in full), the activity change, negative = inhibition was 5.46% (inactive).
Next, `CC1O[C@@H](OC2CC[C@@]3(C=O)C4CC[C@]5(C)C(C6=CC(=O)OC6)CC[C@@]5(O)C4CC[C@]3(O)C2)C(O)C(O)C1O` (stereo not given in full): 2.77% (inactive).
Next, `COc1ccc(/C=C/c2cc(O)cc(O)c2)cc1`: 4.7% (inactive); `CNC(Cc1c[nH]c2ccccc12)C(=O)O` (stereo not given): 4.43% (inactive); `COC1C(O)C(C)O[C@H](OC2CC[C@@]3(C=O)C4CC[C@]5(C)C(C6=CC(=O)OC6)CC[C@@]5(O)C4CC[C@@H]3C2)C1O` (stereo not given in full): 3.31% (inactive).
Under `O=C(NC(=O)c1ccccc1Cl)Nc1ccc(OC(F)(F)F)cc1` stands 8.39% (inactive).
Take `CC(=O)OC1CC(OC(C)=O)[C@]2(C)C(CC(OC(C)=O)[C@]3(C)C2CC[C@@]2(C)C(c4ccoc4)C[C@H]4O[C@]432)C1(C)C` (stereo not given in full): the activity change, negative = inhibition was 6.91% (inactive).
On to `CCC(N)C(O)c1ccc(O)c(O)c1` (stereo not given), for which the activity change, negative = inhibition is 5.92% (inactive).
Regarding `CC(=O)C1CC[C@H]2C3CC[C@@H]4CC(O)CC[C@@]4(C)C3CC[C@]12C` (stereo not given in full), the activity change, negative = inhibition was 12.3% (inactive).
On to `O=C(O)CCC1NCC2CC1CN1CCCCC21` (stereo not given), for which the activity change, negative = inhibition was 2.61% (inactive).
With `CC1(C)N([O-])[N+](=O)C1(C)Br` (stereo not given), the activity change, negative = inhibition was 1.13% (inactive).
With `COc1cc2c3cc1Oc1c(OC)c(OC)cc4c1C(Cc1cccc(c1)Oc1ccc(c(O)c1)CC3N(C)CC2)N(C)CC4` (stereo not given), the activity change, negative = inhibition is 6.04% (inactive).
For `COC[C@]12CN(C=O)C3C4C(OC)C1[C@@]3(C1CC3(O)C(OC)C(O)C4(OC(C)=O)C1C3OC(=O)c1ccccc1)[C@@H](OC)CC2O` (stereo not given in full), the activity change, negative = inhibition was -0.123% (inactive).
`COc1cc2c(c(OC)c1OC)-c1ccc(O)c(=O)cc1C(NC(C)=O)CC2` (stereo not given): the activity change, negative = inhibition is 7.7% (inactive).
On to `CN1C2CC3CC1C(O3)C2O` (stereo not given), for which the activity change, negative = inhibition is 1.96% (inactive).
